FLuc modulator – qHTS profiling assay for firefly luciferase inhibitor/activator using purifed enzyme and Km concentrations of substrates (counterscreen for miR-21 project) | AID 588342, 2011 | 360,000 tested, 6.9% active | purified FLuc, Km substrates, luminescence inhibition | Potency, µM (titrated, usually from 57.5 µM), for the others: at the top dose activity change, negative = inhibition, actives largely listed as inhibitors;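 further: plate controls were vehicle for no effect and reference inhibitor for full effect; nearly all actives have a fitted effect of over 55% in size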
Target sequence (P08659 whole entry, looked up): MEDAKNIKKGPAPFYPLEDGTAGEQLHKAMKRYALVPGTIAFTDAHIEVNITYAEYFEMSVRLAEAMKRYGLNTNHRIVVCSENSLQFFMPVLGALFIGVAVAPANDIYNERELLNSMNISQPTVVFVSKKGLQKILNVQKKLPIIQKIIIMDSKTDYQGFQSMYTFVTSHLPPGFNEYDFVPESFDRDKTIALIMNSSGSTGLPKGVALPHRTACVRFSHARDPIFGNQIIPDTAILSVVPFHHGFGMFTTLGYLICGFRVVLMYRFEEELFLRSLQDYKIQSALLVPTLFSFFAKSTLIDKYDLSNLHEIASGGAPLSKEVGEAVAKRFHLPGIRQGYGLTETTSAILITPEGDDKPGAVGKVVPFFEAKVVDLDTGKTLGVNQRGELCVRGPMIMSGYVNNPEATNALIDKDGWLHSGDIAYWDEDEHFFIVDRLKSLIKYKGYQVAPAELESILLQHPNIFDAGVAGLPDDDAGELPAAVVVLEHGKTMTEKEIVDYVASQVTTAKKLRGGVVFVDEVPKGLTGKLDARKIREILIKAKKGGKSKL
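Purified P. pyralis luciferase, 10 nM final, with Km-level 10 uM D-luciferin and 10 uM ATP in 50 mM Tris acetate pH 7.5, 10 mM Mg acetate, 0.01% Tween-20, 0.05% BSA; 6-point qHTS titration about 60 µM downward; luminescence read.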
Rab9 promoter act – qHTS Assay for Rab9 Promoter Activators; 320,000 tested, 2.8% active; Potency, µM (doses to about 9.22 µM), for the others: at the highest dose activation, negative = inhibition, usual class: activators; Huh7 Rab9 promoter-luciferase reporter, luminescence, 24 h; AID 485297, 2010; further: % of control where 0% means no effect; nearly all actives have a fitted effect of over 60% in size
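Luminescence from Amplite-detected luciferase (10 minutes, ambient) reports Rab9 promoter activation. Before that, stable Rab9-luciferase Huh7 cells (1500/well, reduced-serum OP-MEM I plus 10% FBS) were exposed to compound for 24 hours at 37C.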
SMN2 splice up – qHTS Assay for Enhancers of SMN2 Splice Variant Expression; HEK293 SMN2-luciferase splicing reporter, luminescence, 30-36 h; Potency, µM (highest dose often 46.1 µM), inactives show at the top dose activity change, positive = activation, actives largely listed as activators; 210,000 tested, 2.8% active; further: % of control where 0% means no effect; nearly all actives have a fitted effect of over 55% in size
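HEK293 cells carry an SMN2 minigene-luciferase reporter in which exon 7 inclusion puts luciferase in frame. Cells were seeded at 2000 cells/well, attached for 10-12 hours, then exposed to compounds for 30-36 hours at 37C before ONE-Glo luminescence.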
NPC1 promoter act – qHTS Assay for NPC1 Promoter Activators. AID 485313, 2010. Potency, µM (doses to about 9.22 µM), for inactives: at the highest dose activation, usual class: activators. 320,000 tested, 2.4% active. Huh7 NPC1 promoter luciferase reporter, 24 h; further: % of control where 0% means no effect; nearly all actives have a fitted effect of over 60% in size
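Huh7 cells stably carrying NPC1 promoter–luciferase, plated in Opti-MEM with 10% FBS for 2 h, were exposed to compound in DMSO for 24 h at 37 °C; luciferase reagent was added for 10 min and luminescence read.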
ELG1 genotoxic – qHTS screen for small molecules that induce genotoxicity in human embryonic kidney (HEK293T) cells expressing luciferase-tagged ELG1 | HEK293T ELG1-luciferase reporter, luminescence, 16 h | Potency, µM (doses to about 46 µM), without a hit: top-dose activity change, positive = activation, usual class: activators | 330,000 tested, 1.3% active; further: % of control where 0% means no effect; nearly all actives have a fitted effect of over 60% in size
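Cells (2,000/well) expressing the ELG1-luciferase fusion are dosed by pin tool and kept 16 hr at 37 °C, 5% CO2. Signal comes from ONE-Glo luciferase reagent after 30 min at room temperature.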
Luc counter – Counterscreen for Luciferase (Kinase-Glo TM) Inhibition; Potency, µM (titrated, usually from 38.3 µM), inactives show at the top dose activity change, negative = inhibition, actives largely listed as inhibitors; Luciferin 4-monooxygenase (Photuris pensylvanica), Q27757; 200,000 tested, 0.28% active; Kinase-Glo luciferase, ATP luminescence, 8 min; further: on the % scale 0 is the no-effect control and ±100 the full control effect; nearly all actives have a fitted effect of over 60% in size
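Compounds were added to a substrate mix at pH 7.2 (50 mM imidazole, 10 uM ATP, within the enzyme's linear range), followed by Kinase-Glo detection reagent; luminescence was measured after 8 minutes at ambient temperature.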
Active calls of the source: *; ? = inconclusive; . = no result shown. Rows were chosen to be rich in hits. Some 7.5% of all compounds tested hit in one or more screens of this group. The call rests on the fitted dose curve; in most records, active means well fitted curve in the direction sought with a large enough effect; inconclusive means small, poorly fitted or top-dose-only effect, or another doubt; inactive means no such curve, though single readings can be large; an effect the other way counts as inactive or inconclusive. Potency means the concentration at half of the fitted maximal effect.

SMILES	FLuc modulator	Rab9 promoter act	SMN2 splice up	NPC1 promoter act	ELG1 genotoxic	Luc counter
COc1ccccc1CNc1ncnc2ccc(-c3ccc(N(C)C)cc3)cc12	.	.	-30%	.	.	-2%
O=C(Nc1nccs1)c1ccc(NC(=O)c2ccco2)cc1	17µM*	2.8µM*	?	4µM*	?	-3%
Cc1nnc(N/N=C\c2ccc(-c3cccc(C(=O)O)c3)o2)n1N	11µM*	?	-10%	-1%	0%	-11%
Cc1cc(N/N=C/c2ccccc2O)c2ccccc2n1	15µM*	-4%	.	4%	11%	.
COc1ccc(CCNC(=O)Cc2c(C)c3ccc(O)c(C)c3oc2=O)cc1OC	2%	.	3%	.	.	.
CCCCC(=O)Nc1cccc(NC(=O)c2cccc(Br)c2)c1	-17%	-13%	10%	-7%	-13%	-1%
COC(=O)c1ccc(C(NC(=O)OCc2ccccc2)/C(F)=C/[C@@H](C)C(=O)NCc2cccnc2)cc1 (stereo not given in full)	.	.	-14%	.	.	-2%
Cc1cc(C(=O)Nc2cccc(C(=O)O)c2)c(C)o1	11µM*	4µM*	?	3.5µM*	?	-7%
O=C(Nc1ccc2nc3n(c(=O)c2c1)CCCC3)c1cccc(F)c1	?	?	.	23%	2%	.
CSc1nc2ccc3nc(NC(=O)c4cccs4)sc3c2s1	2.1µM*	4µM*	7%	3.2µM*	?	-2%
Cc1c(CCC(=O)N[C@@H](C)C(=O)O)c(=O)oc2c(C)c3oc4c(c3cc12)CCCC4	?	-1%	.	-1%	1%	.
CC(C)c1nn2c(=O)cc(COC(=O)c3cccc(NC(=O)CCc4ccccc4)c3)nc2s1	-17%	.	.	.	.	.
COc1ccc(Cl)cc1NC(=O)Cn1c(=O)n(-c2ccc(C)cc2)c(=O)c2ccc(C(=O)NCc3ccccc3Cl)cc21	-3%	.	6%	.	.	.
Cc1ccc2nc(N/N=C/c3ccco3)cc(C)c2c1	2.7µM*	2.5µM*	.	2.8µM*	9%	-3%
CCOC(=O)c1c(NC(=O)c2cc(OC)c(OC)c(OC)c2)sc2c1CCCC2	-1%	.	8%	.	.	.
CCOc1cccc(NC(=O)c2sc3nc(-c4ccc(F)cc4)ccc3c2N)c1	5%	.	6%	.	.	.
O=C1c2ccccc2C(=O)N1CCSc1ccccc1	4.3µM*	?	?	2.8µM*	12µM*	-5%
CC(=O)c1cccc(NC(=O)c2ccc3c(=O)n4c(nc3c2)CCCCC4)c1	15µM*	23%	14%	14%	-6%	-1%
NC(=O)c1ccc(NC(=O)CNC(c2ccccc2)c2ccccc2)cc1	4%	-3%	.	-1%	-1%	.
COc1cccc(CNC(=O)CCC(=O)N2CC(C)Sc3ccccc32)c1 (stereo not given)	-9%	.	.	.	.	.
Cc1ccccc1OCC(=O)NC1=NCCS1	12µM*	2.8µM*	13µM*	1.8µM*	9.2µM*	-11%
COc1ccc(/C=C\c2onc(C)c2S(=O)(=O)N2CCC(C(=O)NCCC(C)C)CC2)cc1	1%	6.3µM*	-10%	-3%	0%	3%
COc1ccc(C(=O)Oc2ccc3c(-c4ccc(OC)cc4)cc(=O)oc3c2)cc1	.	.	-8%	.	.	-11%
O=C(CNC(=O)c1ccccc1Cl)N/N=C/c1ccc2c(c1)OCO2	?	2%	.	-1%	3%	.
CC1CCCCN1Cc1c(O)ccc2c(=O)c(-c3nc4ccccc4s3)coc12 (stereo not given)	21µM*	21%	.	24%	0%	.
CN(C)c1ccc(NC(=O)CCSc2nc(-c3ccco3)cc(C(F)(F)F)n2)cc1	9.5µM*	.	3%	.	.	.
O=C(N/N=C/c1cccs1)c1ccc(NC(=O)c2ccccc2Cl)cc1	-4%	-2%	.	1%	-3%	.
